# Data from PubChem BioAssay (NCATS).
# Results filed as inconclusive are left out. The source made the active and inactive calls. The call rests on the fitted dose curve; in most records, active means well fitted cell-killing curve with a large enough effect; inconclusive means small, poorly fitted or top-dose-only effect, or effect the other way; inactive means no such curve, though single readings can be large or run the other way.
# Legend:
# [1] = Quantitative High-Throughput drug screen in 47 multiple myeloma cell lines against the NCATS MIPE library collection: UTMC2_PLB cell viability assay (AID 1919868); conditions: CellTiter-Glo ATP luminescence, 48 h; viability (% of DMSO control): at 45.8 µM (top of the series); further: nearly all actives have a fitted effect of over 55% in size
# How it was run: (§1)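 Plated at 500 cells per well, myeloma lines received MIPE 4.0 compounds by pin tool. Following 48 h culture at 37 °C, CellTiter-Glo luminescence gave viability relative to DMSO and media-only controls.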
# [2] = Quantitative High-Throughput drug screen in 47 multiple myeloma cell lines against the NCATS MIPE library collection: PCM6_Riken cell viability assay (AID 1919870); further: nearly all actives have a fitted effect of over 30% in size
# How it was run: as §1
# [3] = Quantitative High-Throughput drug screen in 47 multiple myeloma cell lines against the NCATS MIPE library collection: RPMI8226_ATCC cell viability assay (AID 1919871); further: nearly all actives have a fitted effect of over 30% in size
# How it was run: as §1
# [4] = Quantitative High-Throughput drug screen in 47 multiple myeloma cell lines against the NCATS MIPE library collection: OPM2_DSMZ cell viability assay (AID 1919872); further: nearly all actives have a fitted effect of over 30% in size
# How it was run: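 Steps: seed 500 cells per well; pin-transfer MIPE 4.0 library; incubate 48 h at 37C, 5% CO2, humidified; add CellTiter-Glo, 5 min room temperature; read luminescence.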
# [5] = Quantitative High-Throughput drug screen in 47 multiple myeloma cell lines against the NCATS MIPE library collection: KMS11_JCRBsus cell viability assay (AID 1919873); further: nearly all actives have a fitted effect of over 50% in size
# How it was run: as §1
# [6] = Quantitative High-Throughput drug screen in 47 multiple myeloma cell lines against the NCATS MIPE library collection: KMS28BM_JCRB cell viability assay (AID 1919874); further: nearly all actives have a fitted effect of over 35% in size
# How it was run: as §1
# [7] = Quantitative High-Throughput drug screen in 47 multiple myeloma cell lines against the NCATS MIPE library collection: PE2_PLB cell viability assay (AID 1919869); further: nearly all actives have a fitted effect of over 35% in size
# How it was run: as §1
# Potency means the concentration at half of the fitted maximal effect.
SMILES,Potency [1],Potency [2],Potency [3],Potency [4],Potency [5],Potency [6],Potency [7]
C[N+]1(C)[C@@H]2CC(OC(=O)[C@H](CO)c3ccccc3)C[C@H]1[C@H]1O[C@@H]12 (some centres undefined),inactive,inactive,inactive,inactive,inactive,inactive,–
CC=CC(=O)N(CC)c1ccccc1C,inactive,–,3.72 µM (active),inactive,inactive,inactive,inactive
CC(=O)Oc1cc2c(s1)CCN(C(C(=O)C1CC1)c1ccccc1F)C2 (centres undefined),2.96 µM (active),1.48 µM (active),–,–,–,–,–
CC[C@@]1(O)C[C@H](O[C@H]2C[C@H](N(C)C)[C@H](O[C@H]3C[C@H](O)[C@H](O[C@H]4CCC(=O)[C@H](C)O4)[C@H](C)O3)[C@H](C)O2)c2c(cc3c(c2O)C(=O)c2c(O)cccc2C3=O)[C@@H]1C(=O)OC,0.187 µM (active),1.05 µM (active),0.296 µM (active),4.18 µM (active),0.166 µM (active),0.132 µM (active),–
COCCOc1nc(-c2ccc(Cl)c(Cl)c2)n(-c2ccc(NC(=O)CCl)cc2)n1,20.9 µM (active),16.6 µM (active),–,inactive,–,16.6 µM (active),18.7 µM (active)
Cc1cnc(C(=O)O)c[n+]1[O-],inactive,inactive,–,–,inactive,inactive,inactive
O=C(O)c1c(Cl)c(Cl)c(Cl)c(Cl)c1-c1c2cc(I)c(=O)c(I)c-2oc2c(I)c(O)c(I)cc12,inactive,6.62 µM (active),9.35 µM (active),–,6.62 µM (active),–,–
CC(C)OC(=O)C(C)(C)Oc1ccc(C(=O)c2ccc(Cl)cc2)cc1,inactive,–,18.7 µM (active),–,–,inactive,20.9 µM (active)
Cc1c(O)cccc1C(=O)N[C@@H](CSc1ccccc1)[C@H](O)CN1C[C@H]2CCCC[C@@H]2C[C@@H]1C(=O)NC(C)(C)C,23.5 µM (active),18.7 µM (active),–,26.4 µM (active),18.7 µM (active),20.9 µM (active),–
NC(CO)(CO)CCc1ccc(Sc2cccc(OCc3ccccc3)c2)cc1Cl,16.6 µM (active),14.8 µM (active),23.5 µM (active),23.5 µM (active),7.43 µM (active),11.8 µM (active),–
CO[C@@H](C(=O)N1Cc2[nH]nc(NC(=O)c3ccc(N4CCN(C)CC4)cc3)c2C1)c1ccccc1,0.0332 µM (active),26.4 µM (active),–,–,–,1.66 µM (active),20.9 µM (active)
COc1cc2nc(-c3ccc(N4CCN(C)CC4)cc3)nc(NCCN3CCOCC3)c2cc1OC,0.935 µM (active),0.166 µM (active),0.0833 µM (active),3.32 µM (active),0.0935 µM (active),0.105 µM (active),–
CCc1ccc(OCc2ccccc2C(=O)Nc2ccc3nc(C)cc(N)c3c2)cc1,3.32 µM (active),1.18 µM (active),6.62 µM (active),9.35 µM (active),1.48 µM (active),1.18 µM (active),–
C[C@@H]1CCN(C(=O)CC#N)C[C@H]1N(C)c1ncnc2[nH]ccc12,inactive,inactive,–,inactive,–,–,–
CC(C)C(=O)Nc1ncc(-c2cc(C(F)F)nn2-c2c(Cl)cccc2Cl)s1,20.9 µM (active),–,–,–,11.8 µM (active),11.8 µM (active),23.5 µM (active)
CN1[C@@H]2CCC[C@@H]1CC(NC(=O)c1nn(C)c3ccccc13)C2 (some centres undefined),–,inactive,–,inactive,inactive,inactive,–
CC(C)n1nc(-c2ccc3oc(N)nc3c2)c2c(N)ncnc21,–,0.0662 µM (active),–,–,–,–,–
CC(C)(C)Cn1c(N)nc2ccc(-c3[nH]c(C(C)(C)C)nc3-c3ccc(F)cc3)nc21,–,–,–,–,inactive,–,20.9 µM (active)
c1cc(-c2sc(-c3ccncc3)c(-c3ccncc3)c2-c2ccncc2)ccn1,–,–,–,inactive,inactive,inactive,14.8 µM (active)
C=C1C(=O)OC(CCCCCCCC)C1C(=O)O (centres undefined),–,23.5 µM (active),–,inactive,–,inactive,–
CC#CCn1c(N2CCC[C@@H](N)C2)nc2c1c(=O)n(Cc1nc(C)c3ccccc3n1)c(=O)n2C,–,inactive,inactive,–,inactive,inactive,–
CC1CCC(C(=O)N(c2cc(C#CC(C)(C)C)sc2C(=O)O)C2CCC(O)CC2)CC1 (centres undefined),–,20.9 µM (active),–,inactive,–,–,–
COC[C@@H](c1ccc(C(F)(F)F)cc1)N1CCN(C2(C)CCN(C(=O)c3c(C)ncnc3C)CC2)C[C@H]1C,–,20.9 µM (active),inactive,–,inactive,inactive,–
COc1ccc(C2CC(c3ccccc3)=NN2c2ccc(S(N)(=O)=O)cc2)cc1 (centres undefined),–,26.4 µM (active),–,inactive,–,–,–
c1ccc2c(-c3cnn4cc(-c5ccc(N6CCNCC6)cc5)cnc34)ccnc2c1,–,0.935 µM (active),–,–,–,–,–
COc1ccc(-c2coc3cc(O)cc(O)c3c2=O)cc1,–,inactive,–,inactive,inactive,inactive,–
COc1ncc(-c2ccc3nccc(-c4ccnnc4)c3c2)cc1NS(=O)(=O)c1ccc(F)cc1F,–,0.0332 µM (active),–,0.0026 µM (active),–,–,–
COc1cc(N2CCC(N3CCN(C)CC3)CC2)ccc1Nc1ncnc(Nc2ccccc2S(=O)(=O)C(C)C)n1,–,16.6 µM (active),–,–,–,–,–
Nc1ncnc2c1ncn2[C@@H]1O[C@H](CO)C[C@@H]1O,–,inactive,–,inactive,37.2 µM (active),–,–
